Screening data as filed in PubChem.
CtBP-E1A inh = qHTS Assay for Inhibitors of the CtBP/E1A Interaction | CtBP / adenovirus E1A interaction (AlphaScreen) | AlphaScreen GST-E1A/His-CtBP binding, 1536-well; hits give low values | activity change, % (test concentration not listed) | 340,000 tested, 0.49% active; in the data active means activity change below about -65%; inconclusive means mostly about -30% to -63%
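Protein mix (5X: 125 nM each GST-E1A, His-CtBP) was incubated with pinned compound 2 h at 37 deg C in dark, in 50 mM Tris pH 8.0 buffer with 300 mM NaCl. Glutathione donor and nickel acceptor beads followed; AlphaScreen signal read after 1 h.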
TDP1 block = qHTS Assay for Inhibitors of Tyrosyl-DNA Phosphodiesterase (TDP1) | Tyrosyl-DNA phosphodiesterase 1 (Homo sapiens), Q9NUW8 | recombinant TDP1, AlphaScreen DNA substrate cleavage | Potency, µM (doses to about 130 µM), hits mostly inhibitors | 350,000 tested, 0.28% active | AID 485290, 2010; further: nearly all actives have a fitted effect of over 40% in size
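Tdp1 1 nM final; 15 min RT w/ cpd; substrate 15 nM, 5 min; beads 10 ug/ml, 10 min; AlphaScreen read. Neg ctrl: no enzyme.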
Six1-Eya2 blk = qHTS Assay for Inhibitors of the Six1/Eya2 Interaction | Homeobox protein SIX1 (Homo sapiens) + Protein phosphatase EYA2 (Homo sapiens), … | AlphaScreen GST-Six1/His-Eya2 binding, biochemical; hits give low values | activity change, % (concentration not given with the values) | 360,000 tested, 0.56% active | AID 651725, 2012; in the data active means activity change below about -65%; inconclusive means mostly about -30% to -63%
Target sequence (O00167 whole entry, looked up): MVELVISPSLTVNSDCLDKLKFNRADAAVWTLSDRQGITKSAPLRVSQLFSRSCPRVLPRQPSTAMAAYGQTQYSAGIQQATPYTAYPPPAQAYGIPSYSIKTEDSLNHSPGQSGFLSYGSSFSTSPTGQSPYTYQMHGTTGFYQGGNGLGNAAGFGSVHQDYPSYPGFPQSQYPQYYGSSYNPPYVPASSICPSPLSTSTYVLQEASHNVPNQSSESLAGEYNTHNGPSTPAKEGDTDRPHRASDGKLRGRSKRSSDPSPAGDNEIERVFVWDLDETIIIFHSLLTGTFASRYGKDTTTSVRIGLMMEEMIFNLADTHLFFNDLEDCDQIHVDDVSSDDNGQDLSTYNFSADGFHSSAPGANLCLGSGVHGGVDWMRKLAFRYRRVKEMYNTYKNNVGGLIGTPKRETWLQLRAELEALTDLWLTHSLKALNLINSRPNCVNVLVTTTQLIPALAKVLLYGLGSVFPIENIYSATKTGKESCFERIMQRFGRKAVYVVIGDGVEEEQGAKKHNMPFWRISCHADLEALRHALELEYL
Target sequence (Q15475 whole entry, looked up): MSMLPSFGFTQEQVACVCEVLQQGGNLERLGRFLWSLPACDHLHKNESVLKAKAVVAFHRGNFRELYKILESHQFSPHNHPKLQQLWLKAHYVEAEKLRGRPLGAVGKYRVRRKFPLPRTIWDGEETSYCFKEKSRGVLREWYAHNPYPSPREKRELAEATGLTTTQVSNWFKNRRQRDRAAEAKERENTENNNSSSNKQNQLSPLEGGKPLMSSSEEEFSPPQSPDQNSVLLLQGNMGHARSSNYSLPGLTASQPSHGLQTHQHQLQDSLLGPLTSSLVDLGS
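AlphaScreen with GST-Six1 and His-Eya2 (5X mix: 250 nM and 500 nM), glutathione donor and nickel acceptor beads; buffer 50 mM Tris pH 8.0, 300 mM NaCl, 1 mM TCEP; 1 h at 37 C in the dark.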
TDP1 cell noCPT = qHTS for Inhibitors of human tyrosyl-DNA phosphodiesterase 1 (TDP1): qHTS in cells in absence of CPT | DT40 Tdp1-/- hTDP1 cells, no CPT, ATP luminescence, 48 h | Potency, µM (titrated, usually from 46.2 µM), hits mostly inhibitors | 420,000 tested, 15% active; further: nearly all actives have a fitted effect of over 55% in size
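A cellular qHTS used chicken DT40 cells lacking endogenous Tdp1 but carrying stably transfected human TDP1. Compounds were applied without camptothecin, and cell growth kinetics were judged by ATP-dependent luminescence after ≥48 hr.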
IL-1B inflam inh = qHTS for Inhibitors of Inflammasome Signaling: IL-1-beta AlphaLISA Primary Screen; THP-1 LPS/ATP IL-1B secretion, AlphaLISA, 16 h; hits give low values; activity change, % at 57.5 µM; 360,000 tested, 4.7% active; in the data active means activity change below about -50%; inconclusive means mostly about -30% to -49%
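THP-1 cells pretreated 1 hr with compounds (up to 57.5 uM final), then stimulated with LPS (250 ng/mL final) plus ATP (1.25 mM final); secreted IL-1B measured by AlphaLISA after 16 hr, decreased signal indicating inhibition.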
TDP1 cell CPT = qHTS for Inhibitors of human tyrosyl-DNA phosphodiesterase 1 (TDP1): qHTS in cells in presence of CPT; chicken DT40 Tdp1-/-;hTDP1 cells + 20 nM CPT, ATP luminescence, 48 h; Potency, µM (top dose mostly 46.2 µM), usual class: inhibitors; 420,000 tested, 12% active; AID 686979, 2013; further: nearly all actives have a fitted effect of over 55% in size
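Chicken DT40 Tdp1-/- cells stably complemented with human TDP1 were seeded at 400 cells/well in medium containing 20 nM camptothecin, exposed to pin-transferred compounds, and grown at 37 °C for at least 48 hr. Viability was read as ATP luminescence.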
Numbers stand for hits. Only some compounds are listed: those with a hit (about 18% of all), similar ones and a draw of the others. Unless noted, the call rests on the fitted dose curve; in most records, active means well fitted curve in the direction sought with a large enough effect; inconclusive means small, poorly fitted or top-dose-only effect, or another doubt; inactive means no such curve, though single readings can be large; an effect the other way counts as inactive or inconclusive.

How did Cc1nc(CC(=O)Nc2ccc(C)c(C)c2)cs1 do in these assays?
TDP1 block: inactive; TDP1 cell noCPT: inactive; TDP1 cell CPT: inactive

How did O=C(NCc1ccccc1)C(=O)Nc1cccc(C(=O)O)c1 do in these assays?
CtBP-E1A inh: inactive; TDP1 block: inactive; Six1-Eya2 blk: inactive; TDP1 cell noCPT: inactive; IL-1B inflam inh: inactive; TDP1 cell CPT: inactive

Results for COc1cccc(OCc2cc(C(=O)N(C)CCC3CCCCO3)no2)c1 (stereo not drawn) ?
CtBP-E1A inh: inactive; TDP1 block: inactive; Six1-Eya2 blk: inactive; TDP1 cell noCPT: inactive; IL-1B inflam inh: inactive; TDP1 cell CPT: inactive

What do the screens show for `CCc1noc(C)c1C(=O)OCC(=O)c1ccc(NC(C)=O)cc1F`?
CtBP-E1A inh: inactive; TDP1 block: inactive; Six1-Eya2 blk: inactive; TDP1 cell noCPT: 20.6µM; IL-1B inflam inh: inactive; TDP1 cell CPT: inconclusive

What do the screens show for `Cc1nc(Nc2cccc(Cl)c2)c2oc3ccccc3c2n1`?
CtBP-E1A inh: inactive; Six1-Eya2 blk: inactive; TDP1 cell noCPT: 21µM; IL-1B inflam inh: -72; TDP1 cell CPT: 16µM

What do the screens show for `Cc1ccc(Cl)cc1N1CCN(C(=O)c2cc3c(-c4ccccc4F)nn(C)c3s2)CC1`?
TDP1 block: inactive; TDP1 cell noCPT: 14.6µM; TDP1 cell CPT: inconclusive

How did COc1cc(C(=O)NCCc2ccc(S(N)(=O)=O)cc2)cc(OC)c1OC do in these assays?
CtBP-E1A inh: inactive; TDP1 block: inactive; Six1-Eya2 blk: inactive; TDP1 cell noCPT: inactive; IL-1B inflam inh: inactive; TDP1 cell CPT: inactive

Results for CC(=O)c1cccc(NC(=O)C2CCCN(S(C)(=O)=O)C2)c1 (stereo not drawn) ?
CtBP-E1A inh: inactive; TDP1 block: inactive; Six1-Eya2 blk: inactive; TDP1 cell noCPT: inactive; IL-1B inflam inh: inactive; TDP1 cell CPT: inactive

What do the screens show for `CCOc1ccc(CCN2C(=S)N([C@@H](CC(C)C)CN3CCCC3CN3C(=S)NC[C@@H]3Cc3ccc(O)cc3)C[C@@H]2CC(C)C)cc1` (stereo partly drawn)?
CtBP-E1A inh: inactive; Six1-Eya2 blk: inactive; TDP1 cell noCPT: 16µM; IL-1B inflam inh: inconclusive; TDP1 cell CPT: inconclusive

What do the screens show for `COc1cc2ncnc(NCc3ccco3)c2cc1OC`?
CtBP-E1A inh: inactive; TDP1 block: inactive; Six1-Eya2 blk: inactive; TDP1 cell noCPT: inconclusive; IL-1B inflam inh: inactive; TDP1 cell CPT: 18µM

What do the screens show for `COc1cc(/C=C/C(=O)NNC(=O)c2cccc(S(=O)(=O)N(C)C)c2)cc(OC)c1OC`?
CtBP-E1A inh: inactive; TDP1 block: inactive; Six1-Eya2 blk: inactive; TDP1 cell noCPT: inactive; IL-1B inflam inh: inactive; TDP1 cell CPT: inactive

What do the screens show for `COc1cc(OC)c(NS(=O)(=O)c2c(C(=O)N3CCCCCC3)c(C)n(C)c2C)cc1Cl`?
TDP1 block: inactive; TDP1 cell noCPT: 21µM; TDP1 cell CPT: inconclusive

How did Cc1ccc(-c2c3c(=O)n(C)c(=O)n(C)c3c3n2-c2ccccc2NC3c2ccc(C)cc2O)cc1 (stereo not drawn) do in these assays?
TDP1 block: inactive; TDP1 cell noCPT: 20.6µM; TDP1 cell CPT: 20.6µM

How did Cc1cc(F)ccc1S(=O)(=O)Nc1ccccc1C(=O)NCc1cccnc1 do in these assays?
CtBP-E1A inh: inactive; TDP1 block: inactive; Six1-Eya2 blk: inactive; TDP1 cell noCPT: inactive; IL-1B inflam inh: inactive; TDP1 cell CPT: inactive

What do the screens show for `Cc1ccc(S(=O)(=O)NNC(=O)c2ccc(C(=O)N(c3ccccc3)c3ccccc3)cc2)cc1`?
TDP1 cell noCPT: 11µM; TDP1 cell CPT: 16µM

How did c1ccc(CCCCc2ccncc2)cc1 do in these assays?
CtBP-E1A inh: inactive; Six1-Eya2 blk: inactive; TDP1 cell noCPT: inactive; IL-1B inflam inh: inactive; TDP1 cell CPT: inactive

Results for Cc1cccc(NC(=O)Cn2c(=O)ccc3cc(S(=O)(=O)N4CCCC4)ccc32)c1C ?
TDP1 block: inactive; TDP1 cell noCPT: 16µM; TDP1 cell CPT: inconclusive

How did Cc1cccc(CSc2nc3c(c(-c4cccs4)c2C#N)CN(C)CC3)c1 do in these assays?
CtBP-E1A inh: inactive; TDP1 block: inactive; Six1-Eya2 blk: inactive; TDP1 cell noCPT: inconclusive; IL-1B inflam inh: inconclusive; TDP1 cell CPT: inconclusive

How did COc1cc2c(cc1NC(=O)c1cccnc1)oc1ccccc12 do in these assays?
CtBP-E1A inh: inactive; TDP1 block: inactive; Six1-Eya2 blk: inactive; TDP1 cell noCPT: inconclusive; IL-1B inflam inh: inactive; TDP1 cell CPT: inconclusive

Results for CCOc1cc(NC(=S)NCC2CCCO2)c(OCC)cc1NC(=O)c1ccccc1 (stereo not drawn) ?
CtBP-E1A inh: inactive; TDP1 block: inactive; Six1-Eya2 blk: inactive; TDP1 cell noCPT: inactive; IL-1B inflam inh: inactive; TDP1 cell CPT: inactive

Results for COc1ccc(OC)c(NC(=O)C23CC4CC(C2)CC(n2cnc(Br)n2)(C4)C3)c1 ?
CtBP-E1A inh: inactive; TDP1 block: inactive; Six1-Eya2 blk: inactive; TDP1 cell noCPT: 10µM; IL-1B inflam inh: inactive; TDP1 cell CPT: 11.2µM

How did CC(=O)N1c2c(cc(Br)cc2S(=O)(=O)N2CCN(C(=O)c3ccco3)CC2)CC1C (stereo not drawn) do in these assays?
CtBP-E1A inh: inactive; TDP1 block: inactive; Six1-Eya2 blk: inactive; TDP1 cell noCPT: 18µM; IL-1B inflam inh: inactive; TDP1 cell CPT: 21µM

Results for COc1cccc(C(O)c2nc(-c3cccc(C(F)(F)F)c3)cs2)c1 (stereo not drawn) ?
CtBP-E1A inh: inactive; Six1-Eya2 blk: inactive; TDP1 cell noCPT: 0.58µM; IL-1B inflam inh: inactive; TDP1 cell CPT: inactive

How did CCOC(=O)N1CCN(C(=O)c2ccccc2NC(=O)COc2ccccc2C)CC1 do in these assays?
CtBP-E1A inh: inactive; TDP1 block: inactive; Six1-Eya2 blk: inactive; TDP1 cell noCPT: 21µM; IL-1B inflam inh: inactive; TDP1 cell CPT: inconclusive

What do the screens show for `Cc1ccn2c(Cc3ccccc3)c(-c3ccc(F)cc3)nc2c1`?
CtBP-E1A inh: inactive; Six1-Eya2 blk: inactive; TDP1 cell noCPT: 21µM; IL-1B inflam inh: inactive; TDP1 cell CPT: 23µM

Results for CCOC(=O)N1CCN(CC(=O)Nc2ccc(Oc3ccccc3)cc2)CC1 ?
CtBP-E1A inh: inactive; TDP1 block: inactive; Six1-Eya2 blk: inactive; TDP1 cell noCPT: inconclusive; IL-1B inflam inh: -64; TDP1 cell CPT: inconclusive

What do the screens show for `CC(C)C1=Nc2cccc3cccc(c23)N1`?
CtBP-E1A inh: inactive; TDP1 block: inactive; Six1-Eya2 blk: inactive; TDP1 cell noCPT: inconclusive; IL-1B inflam inh: inactive; TDP1 cell CPT: inconclusive
